According to PMC13494018:
Unmarked numbers belong to inactive results. No rule for the calls is given here.

B1: d8r1_design_ppi_243_dldesign_0_cycle1_af2pred (protein)
chain: DQNLKGALLIGQANAYAVAAAKAAAAAGAPAAEVQAAIDKVRAMTAEAGKLSPSLASTAERVAAIEGARLAAAA
B2: d8r1_design_ppi_56_dldesign_0_cycle0_af2pred (protein)
chain: EAEKALKEAAEKIKKAAKEAEKDPEKAVEYFSEALAYAMRTAIKYPEIAAALGAAAAGLAEGAREAKKDVEKGVKIAEKAAKELEKA
B3: d8r1_design_ppi_254_dldesign_0_cycle0_af2pred (protein)
chain: AAAKALAEAALREVGSALSEAISLTSKDPKKGEEKFKEAEALAKAKVAEMEAIDPAVGAALKAAVDALLAQTKLIMEKIKEAKK
B4: d8r1_design_ppi_1481_dldesign_0_cycle0_af2pred (protein)
chain: SSEANDAALKEGMALASATLAQARALIAAGGAAAAAAAAALAEAAVARLRELGAKYPQRAASFAALGEALRREVARLAA
B5: d8r1_design_ppi_669_dldesign_0_cycle1_af2pred (protein)
chain: AAAAAAANVRKVGEVSIEYVERVDAVSGANFAAGAFRGLATLLPPEVAKHAAAAAEKVRETGEKETKEALIETIRTTTAEIAALIEA
B6: d8r1_design_ppi_86_dldesign_0_cycle1_af2pred (protein)
chain: GARAAALAAAAALNAAAAKADAAAAKAYGRAAVAAARAYFAGADGAELLALVAKVGAEDPAVAADILAIATAALAAAA
B7: d8r1_design_ppi_23_dldesign_0_cycle1_af2pred (protein)
chain: DAEEKKKLAKKMEEMAKKVAAAGKAVPAVKAEADATAKALKAMAKLALEGSLEDAKSLLKAGEAAAKRVLEKAKAAAAAAA
B8: d8r1_design_ppi_793_dldesign_0_cycle1_af2pred (protein)
chain: GISPESAKKLAKQMLEDALKAAEEARKLIKEGATPEEVQKAIRGAQAAADAAEALAKVDPAVAPYAKKAKAAVEEARKLAK
B9: d8r1_design_ppi_59_dldesign_0_cycle0_af2pred (protein)
chain: MSELAEEAIKALVAAHNAAAALAALGRTAEAAALSRQASEAFGKAFKALQEGDEETAKKYLEELKAIAAKAAEAAAAAAAAAAAA
B10: d8r1_design_ppi_1215_dldesign_0_cycle1_af2pred (protein)
chain: AEEVGRMALTAAEAGERIALEKVKDPATAAEGAALAKVAADALKAAAEKVPEVAERLNKAATELYKKVADAA
B11: d8r1_design_ppi_384_dldesign_0_cycle1_af2pred (protein)
chain: SAKEAAAKAARNAAAAAKKADEAGFNPKVIASLAKAAGEEALVSPESVEAAEEAAKIAEKYPSKEAQEAAKYAKELAKAAKAKAA
B12: d8r1_design_ppi_167_dldesign_0_cycle0_af2pred (protein)
chain: SSEERYAEAAKLLAETAAKAAALIAKNPAVAEAAKEMQRYAARAAAALVAGDEEKAKEYKKKMEEALAKAEALVA
B13: d8r1_design_ppi_219_dldesign_0_cycle0_af2pred (protein)
chain: GERIKRNAEIVAATYAEVAALAAGEKEATARRAAGLLAAGAMSPEGREEYLAEALALAAEVGAEAAALVAEAAAAI
B14: d8r1_design_ppi_254_dldesign_0_cycle1_af2pred (protein)
chain: AAAQAAAAEALRKVREAFSEAIALTVKNPEEGEKKFKEAEKLAEAAVKEQKAVDPAVGAALAKQVEATVKSAKEIMELIKKAKE
B15: d8r1_design_ppi_789_dldesign_0_cycle1_af2pred (protein)
chain: ALEERLRAALEAARELRERGVEEGWSPGELANAVLALAKEAGLPLEAQNTLAAAAMVPGERAEILLEKAEEIV
B16: d8r1_design_ppi_128_dldesign_0_cycle0_af2pred (protein)
chain: EELEKLKEEAKKEIKEALEYTEKAKEDPDYLAKALGHLNKARQLAAKLPSAEEVKKEIDKMISAAMAGDVEKAKEYAEKAIKLLEKD
B17: d8r1_design_ppi_499_dldesign_0_cycle0_af2pred (protein)
chain: GMARSLQRAAENTAARAAEYLRDPAKAEIGRNALAAAAALTEKAAAEAGLSPEEAAAAAAATRAATLAAAA
B18: d8r1_design_ppi_1041_dldesign_0_cycle1_af2pred (protein)
chain: MEEKEEEEAKKAAKAAVDAATKVAEKAAKASTPEVAKKLTAAAKGLKGATELLAKINPKNAAAFAKAAAERFTKIAEKAVKDAA
B19: d8r1_design_ppi_179_dldesign_0_cycle1_af2pred (protein)
chain: MESARNAAEGIAKAAEENPESGARLGKGAVEVLAKRDIEAAVEAARLAAELSKEAGKEEVAEVMKKLAEEAEKKL

Target: PDL1, Q9NZQ7
Sequence (Q9NZQ7 whole entry): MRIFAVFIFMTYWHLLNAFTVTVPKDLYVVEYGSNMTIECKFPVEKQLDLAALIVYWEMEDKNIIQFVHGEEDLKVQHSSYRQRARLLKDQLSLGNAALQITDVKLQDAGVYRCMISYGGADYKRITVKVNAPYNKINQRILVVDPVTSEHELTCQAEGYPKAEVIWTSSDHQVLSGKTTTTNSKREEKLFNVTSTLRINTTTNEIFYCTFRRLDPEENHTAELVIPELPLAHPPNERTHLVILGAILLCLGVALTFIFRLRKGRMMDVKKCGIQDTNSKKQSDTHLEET

Binder	binding in a display sort
B1	not found
B2	not found
B3	not found
B4	not found
B5	not found
B6	not found
B7	not found
B8	not found
B9	not found
B10	not found
B11	not found
B12	not found
B13	not found
B14	not found
B15	not found
B16	not found
B17	not found
B18	not found
B19	not found
